From PubChem BioAssay (NCI)
The panel holds about 83,000 compounds, 20% with a hit somewhere; the sample as a whole holds those more often.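 Growth was measured after 48 h exposure to one concentration of compound in 96-well plates. Values under 10 count as active.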 Values without a mark were called inactive. The source made the active and inactive calls.

How the values were obtained:
Experiment in all cases: NCI-60 one-dose screen, 48 h (100 = growth as untreated, 0 = no growth, -100 = all killed)
Settings in all cases: 10 µM
[1] = test system: NCI-H23 lung
[2] = test system: NCI-H226 lung
[3] = test system: NCI-H322M lung
[4] = test system: HOP-62 NSCLC
[5] = test system: NCI-H460 lung
[6] = test system: NCI-H522 lung
[7] = test system: A549/ATCC NSCLC
[8] = test system: 786-0 renal
[9] = test system: COLO 205 colon
[10] = test system: DU-145 prostate
[11] = test system: K-562 leukemia
[12] = test system: MALME-3M melanoma
[13] = test system: MDA-MB-231 breast
[14] = test system: RXF 393 renal
[15] = test system: SF-268 CNS
[16] = test system: SF-295 CNS
[17] = test system: SF-539 CNS
[18] = test system: UACC-257 melanoma
[19] = test system: M14 melanoma
[20] = test system: HCT-15 colon

Structure (SMILES)	growth [1]	growth [2]	growth [3]	growth [4]	growth [5]	growth [6]	growth [7]	growth [8]	growth [9]	growth [10]	growth [11]	growth [12]	growth [13]	growth [14]	growth [15]	growth [16]	growth [17]	growth [18]	growth [19]	growth [20]
O=C1/C(=C\c2ccc(F)cc2)CN(C(=O)c2ccc([N+](=O)[O-])cc2)C/C1=C\c1ccc(F)cc1	49.3%	38.2%	76.3%	32.9%	68.4%	46.9%	52.9%	20.3%	38.8%	25.5%	1.96% (active)	40.5%	0.131% (active)	-2.85% (active)	29.2%	10.4%	58%	67%	2.02% (active)	7.31% (active)
N#CCCN(NC(=O)OCc1ccccc1)C(=O)OCc1ccccc1	107%	115%	109%	120%	103%	120%	106%	97.9%	119%	109%	106%	105%	113%	111%	106%	99.1%	106%	107%	103%	107%
O=C1/C(=C/c2ccc([N+](=O)[O-])s2)Oc2ccccc21	-37% (active)	-0.59% (active)	-21.5% (active)	3.77% (active)	-27.7% (active)	-68.8% (active)	-22.2% (active)	-37% (active)	-69.2% (active)	4.99% (active)	-14.5% (active)	-60.9% (active)	-70.3% (active)	-81.1% (active)	-54.2% (active)	-37.4% (active)	-77% (active)	-54.6% (active)	-40.9% (active)	-15.5% (active)
COc1ccc(-c2cc(/C=C3\C(=O)Nc4ccc(OC)cc43)[nH]n2)cc1	67.1%	69.8%	53.9%	50.7%	16.4%	11.1%	40.6%	65.3%	13%	40.4%	15.6%	35.1%	59.2%	48%	42%	1.93% (active)	24.8%	68.8%	35.7%	22.8%
CC(=O)n1c(-c2ccc(Cl)c(Cl)c2)cn(-c2ccc(Cl)cc2)c1=O	27.5%	76.2%	69%	-29.1% (active)	3.52% (active)	36.7%	-10.1% (active)	2.32% (active)	-19.2% (active)	0.358% (active)	-35% (active)	26.6%	33.3%	-31.2% (active)	-32.7% (active)	1.9% (active)	-33.2% (active)	57.5%	34%	59%
Nc1nc(Nc2ccccc2)n[nH]1	94.7%	96.8%	108%	92.3%	108%	17.7%	34.8%	101%	114%	117%	98.6%	98.5%	105%	104%	112%	98.1%	94.2%	-7.13% (active)	96.5%	93.8%
Nc1nc(N)c(NC(=O)CNc2ccc(C(=O)O)cc2)c(N)n1	112%	98%	106%	107%	110%	92%	102%	107%	110%	121%	106%	112%	106%	96.4%	119%	99.2%	101%	103%	111%	112%
O=c1oc2cc(OS(=O)(=O)c3ccccc3)ccc2c2c1CCCCC2	68.4%	59.6%	82.6%	78.2%	28.4%	66.4%	34.7%	68.8%	31.1%	84.8%	37.4%	66.7%	68.4%	64%	76.8%	59.8%	48.3%	50.8%	70.2%	42.2%
COc1cc(-c2cc(/C=C3\C(=O)Nc4ccccc43)[nH]n2)cc(OC)c1OC	56%	66.3%	68.6%	65%	74.7%	64.5%	54.6%	84.2%	32.3%	82.5%	31.7%	1.21% (active)	49.9%	79.3%	74.8%	70.6%	67.8%	23%	32.8%	36.9%
CCOC(=O)C1CCc2c(ccc3ccccc23)N1CCC#N (stereo not given)	89.7%	98.7%	85.7%	101%	109%	93.3%	104%	100%	119%	111%	55.5%	80.2%	91.5%	89%	113%	88%	110%	104%	93.3%	91.9%
N#Cc1cccc(OCc2nc(N)nc(N)c2-c2ccc(Cl)c(Cl)c2)c1	32.9%	46.7%	24.7%	35.9%	11.5%	8.77% (active)	7.65% (active)	19.4%	34.1%	25.3%	14.6%	33.6%	51.4%	43.7%	28.4%	-7% (active)	22.6%	11.1%	23.2%	17.7%
CC(C)=NNc1ncnc2c1ncn2C1OC(CO)C(O)C1O (stereo not given)	31.7%	32%	-1.85% (active)	7.08% (active)	-2.28% (active)	14.8%	14.3%	35%	3.97% (active)	12.8%	14.8%	-15.8% (active)	19.3%	23.1%	40.9%	8.82% (active)	35.3%	73.9%	35.8%	12.6%
CC(=O)N(C)c1ccc(Nc2ccc(Nc3ccc(N(C)C(C)=O)cc3)c3c2C(=O)c2ccccc2C3=O)cc1	87.3%	84.2%	75.4%	75.2%	64.9%	53.8%	63.5%	78.7%	70.6%	91.2%	55.8%	113%	49.3%	81.7%	76.5%	81.2%	76.3%	74.5%	86.1%	79.8%
